The full list was thinned out, with hits kept by preference.
RXFP1 ag – qHTS Assay for Agonists of the Relaxin Receptor RXFP1. AID 2676, 2010. hit rate 0.3% among 370,000. HEK293T-RXFP1 cAMP TR-FRET, 30 min; response scale: percent of porcine relaxin response, buffer zero. Relaxin receptor 1 (Homo sapiens), Q9HBX9. Potency, µM (series often up to 57.5 µM), inactives show at the top dose activation, most hits filed as activators; also: potency is read from the fitted curve at half-maximal effect; % is scaled to controls: 0 for no effect and ±100 for the full control effect; nearly all actives have a fitted effect of over 60% in size
Target sequence (Q9HBX9 whole entry, looked up): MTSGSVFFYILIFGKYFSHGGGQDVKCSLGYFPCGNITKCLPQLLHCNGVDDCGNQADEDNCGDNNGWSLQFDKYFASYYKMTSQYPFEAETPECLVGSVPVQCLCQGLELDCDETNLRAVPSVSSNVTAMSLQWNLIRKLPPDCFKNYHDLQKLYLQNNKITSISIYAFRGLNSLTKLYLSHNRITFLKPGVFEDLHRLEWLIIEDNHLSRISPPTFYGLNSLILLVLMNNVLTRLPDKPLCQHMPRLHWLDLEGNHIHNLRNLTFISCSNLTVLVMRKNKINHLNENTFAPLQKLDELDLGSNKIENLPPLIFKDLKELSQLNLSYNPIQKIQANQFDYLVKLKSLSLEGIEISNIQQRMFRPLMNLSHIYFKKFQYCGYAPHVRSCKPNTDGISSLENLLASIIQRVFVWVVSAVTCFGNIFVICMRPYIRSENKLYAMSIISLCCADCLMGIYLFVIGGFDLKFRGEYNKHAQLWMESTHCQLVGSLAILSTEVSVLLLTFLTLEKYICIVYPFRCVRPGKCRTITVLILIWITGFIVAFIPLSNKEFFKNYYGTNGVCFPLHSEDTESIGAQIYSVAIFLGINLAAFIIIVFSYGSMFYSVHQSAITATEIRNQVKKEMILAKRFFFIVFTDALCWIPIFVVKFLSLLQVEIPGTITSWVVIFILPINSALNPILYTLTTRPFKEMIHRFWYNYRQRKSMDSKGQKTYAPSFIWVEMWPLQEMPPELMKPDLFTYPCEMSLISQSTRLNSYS
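HEK293 cells stably expressing RXFP1, treated 30 min at 37C with compounds plus PDE4 inhibitor Ro 20174; cAMP measured by HTRF TR-FRET. Normalized to buffer and 29 nM porcine relaxin; EC50 by Hill fit.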
TCR act – Activators of T cell receptors: qHTS campaign | primary human leukocytes, anti-CD3, IL-2 HTRF, 48 h | Potency, µM (titrated, usually from 9.22 µM), inactives show top-dose activation of IL-2 secretion, actives largely listed as activators | 330,000 tested, under 10 active | AID 504894, 2011; also: % of control where 0% means no effect
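Primary human leukocytes were stimulated with a-CD3 beads plus compounds for 48 hr without co-stimulation; secreted IL-2 was quantified by HTRF using a-IL-2-K (europium cryptate) and a-IL-2-d2, excited at 320nm with acceptor emission read at 665nm.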
TSHR antagonist – Antagonists of the Thyroid Stimulating Hormone Receptor: HTS campaign; Thyrotropin receptor (Homo sapiens), P16473; TSHR-expressing cells, TSH-stimulated cAMP HTRF, 2 h; stronger effect = lower value; activity change, negative = inhibition, % at 11.5 µM; hit rate 0.2% among 330,000; AID 504810, 2011;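 active = activity change below a set negative limit, meaning inhibition stronger than a set level, cut at about -70% in these data; inconclusive = activity change between two set negative limits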; also: % is scaled to controls: 0 for no effect and ±100 for the full control effect
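Antagonism was scored as loss of TSH-driven cAMP in TSHR cells, stimulated with 4nM TSH (EC80) for 2 hours at 37 deg C and detected by homogeneous HTRF competition immunoassay.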
RXFP1 antag – qHTS Assay for Antagonists of the Relaxin Receptor RXFP1. Relaxin receptor 1 (Homo sapiens), Q9HBX9. HEK293-RXFP1, relaxin-stimulated cAMP HTRF, 30 min; stronger effect = lower value. activity change, negative = inhibition, % at 57.5 µM. hit rate 0.59% among 350,000. AID 1259400, 2018;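 active = activity change of -60% or lower, but not beyond a set lower limit; inconclusive = change between -60% and -40%, or beyond the set limit; inactive = change above -40%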; also: % is scaled to controls: 0 for no effect and ±100 for the full control effect
NPSR antag – qHTS Assay for Antagonists of the Neuropeptide S Receptor: cAMP Signal Transduction. hit rate 1% among 220,000. Potency, µM (series often up to 38.3 µM), inactives show at the highest dose activity change, negative = inhibition, actives largely listed as inhibitors. Q6W5P4. AID 1461, 2008. CHO-NPSR cells, cAMP TR-FRET, antagonist mode; also: potency is read from the fitted curve at half-maximal effect; % is scaled to controls: 0 for no effect and ±100 for the full control effect; nearly all actives have a fitted effect of over 50% in size
PTHR1 ag – qHTS for PTHR1 Agonists: Primary Screen. Parathyroid hormone/parathyroid hormone-related peptide receptor (Homo sapiens), Q03431. HEK293 GP2 PTHR1 cells, GloSensor cAMP luminescence, 1 h. Potency, µM (series often up to 115 µM), without a hit: top-dose activation, most hits filed as activators. hit rate 0.075% among 410,000. AID 743266, 2014; also: potency is read from the fitted curve at half-maximal effect; nearly all actives have a fitted effect of over 55% in size
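HEK-293-derived GP2 cells expressing PTHR1 and a GloSensor cAMP reporter, 3,000/well, plated overnight, given luciferin plus IBMX (each 0.5 mM as added) for 1 h at 37 °C, then compound for 1 h at 37 °C. Luminescence was read after 15 min at room temperature.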
The depositor's hits bear a star; i = inactive; ? = inconclusive; nt = not tested or not shown; [ ] = remark or other dose. Unless noted, calls follow the shape of the dose curve; as a rule, active = well fitted curve in the direction sought with a large enough effect; inconclusive = small, poorly fitted or top-dose-only effect, or another doubt; inactive = no such curve, though single readings can be large; an effect the other way counts as inactive or inconclusive.

SMILES | RXFP1 ag | TCR act | TSHR antagonist | RXFP1 antag | NPSR antag | PTHR1 ag
O=S(=O)(/N=S1/CC=CCN1S(=O)(=O)c1ccccc1)c1ccccc1 (centres undefined) | -1% | 2% | -17 | -72* | -6%[46.1 µM] | -33%[57.5 µM]
Cc1cc2nc3ccc(=[N+](C)C)cc-3sc2cc1N | -17% | 25% | -108* | ? | ? | -54%
Cc1nn2c(N)c(C#N)cnc2c1-c1ccc(Cl)cc1 | 16% | -6% | -1 | nt | 7.9µM* | i
Cc1ccccc1CS(=O)(=O)c1ncc(Cl)c(C(=O)Nc2ccc(F)cc2)n1 | 0% | 4% | -74* | -104* | nt | i
CCCOc1ccc(CN(C(=O)c2nc(SC(C)C)ncc2Cl)C2CCS(=O)(=O)C2)cc1 (centres undefined) | 2% | nt | nt | nt | nt | i
CCOC(=O)c1c(-c2ccccc2)csc1NC(=O)c1cc(-c2cccc(Cl)c2)on1 | 5% | nt | nt | -2 | nt | i
COc1cc2nc(N3CCN(C(=O)OCc4ccccc4)C(C(=O)NC(C)(C)C)C3)nc(N)c2cc1OC (centres undefined) | nt | nt | -22 | nt | 13µM* | nt
O=C(NCCc1ccccc1)c1ccc2c(=O)[nH]c3c(C(=O)NCC4CCCO4)sc(=S)n3c2c1 (centres undefined) | -2% | 10% | ? | -6 | nt | -18%
O=C(/C(=C/O)N=Nc1ccc(Cl)cc1)c1ccncc1 | 1% | 8% | -11 | -27 | ? | -29%
COc1ccc2sc(/C=C/c3ccccc3O)[n+](C)c2c1 | 1% | 0% | -11 | -11 | 13µM* | -7%
CCN1/C(=C/c2ccc3cc(C)ccc3[n+]2CC)Sc2cc(C)c(C)cc21 | 24% | 4% | -27 | -22 | ? | -66%
Cc1nc2ccc(NC(=O)c3cc([N+](=O)[O-])cc([N+](=O)[O-])c3Cl)cc2s1 | 0% | 0%[46.1 µM] | -76* | -25 | ? | -11%
CC1=CC(C)(C)Nc2ccc(OC(=O)CN3C(=O)c4ccccc4C3=O)cc21 | 1% | -1% | 19 | -6 | 7.9µM* | -26%
Cc1cccc(C)c1NC(=O)N1CCC(C(=O)c2ccc(F)cc2)CC1 | -1% | 2% | -79* | 7 | nt | i
O=C(CCl)N(c1ccccc1)c1c[nH]c2ccccc12 | -2% | 1% | -6 | 7 | -29%[46.1 µM] | -41%
O=C(Nc1ccc2c(c1)OCO2)c1cnn2c(C(F)(F)F)cc(-c3ccco3)nc12 | 0% | 1% | -2 | -4 | -16%[46.1 µM] | -4%
O=C(Nc1nnc(SCc2ccc(F)cc2)s1)C1Cc2ccccc2CN1C(=O)c1ccco1 (centres undefined) | 0% | -202% | 22 | -64* | -17%[46.1 µM] | -29%
COc1ccc(S(=O)(=O)Cc2ccc(C(=O)NC3CCCCCC3)o2)cc1 | 2% | -4% | -2 | -102* | nt | i
COc1ccccc1-c1c(-c2ccc(OCC(=O)NN)cc2O)n[nH]c1C(F)(F)F | 1% | -3%[46.1 µM] | 2 | -10 | 14% | -34%
Cc1cccc2c1NC(=O)C2(c1ccc(O)cc1)c1ccc(O)cc1 | -1% | 9% | -81* | -17 | -23%[46.1 µM] | i
O=C(O)c1ccc(N2C(=O)/C(=C/c3ccc(-c4ccc([N+](=O)[O-])cc4)o3)C=C2c2ccccc2)cc1 | 3% | 3% | -9 | 2 | 10µM* | -36%
O=[N+]([O-])c1cccc(COc2ncnc3cc([N+](=O)[O-])ccc23)c1 | 28µM* | 4% | 11 | 36 | 10% | -6%
CC(C)c1nnc(NC(=O)CCC(=O)N2CCN(c3ccc(F)cc3)CC2)s1 | 1% | -8% | 2 | -10 | nt | -9%
Cc1cc2nc(-c3ccc(SCc4ccc(C(=O)O)cc4)nc3)[nH]c2cc1C | 4% | 6% | -17 | -98* | 38% | -42%
Cn1c(O)c(N=NC(=O)c2ccccc2O)c2ccccc21 | -2% | 0% | -1 | -9 | 51% | -32%
SMILES | RXFP1 ag | TCR act | TSHR antagonist | RXFP1 antag | NPSR antag | PTHR1 ag
CN(C)c1ccc(CNC(=O)CN2C(=O)C3CCCCN3c3ccc(C(=O)N4CCCC4)cc32)cc1 (centres undefined) | 0% | nt | nt | 3 | nt | -25%
COc1ccc(CNCCC(c2ccc3c(c2)OCO3)c2ccccc2OC)cc1 (centres undefined) | 0% | nt | nt | -72* | nt | -43%
COc1ccccc1C(=O)Nc1ccccc1C(=O)OCc1cc(=O)n2ccsc2n1 | 13% | nt | nt | -9 | nt | -12%
CCOC(=O)N1CCN(C(=O)c2ccc(Cn3c(=S)[nH]c4cc5c(cc4c3=O)OCO5)cc2)CC1 | -1% | -3%[46.1 µM] | -13 | -92* | ? | i
O=C(Nc1nc2ccc(F)cc2s1)c1nc(S(=O)(=O)Cc2ccccc2)ncc1Cl | 0% | nt | nt | nt | nt | -32%
CCOC(=O)COc1ccc2ccccc2c1/C=C/[N+](=O)[O-] | 2% | -2%[46.1 µM] | -39 | ? | ? | -45%
CCc1cccc(NC(=O)C(Cc2ccccc2)NS(=O)(=O)c2ccc3c(c2)oc(=O)n3C)c1 (centres undefined) | 0% | nt | nt | nt | nt | -30%
C=C1C(=O)C23CCC4C(C)(C(=O)OC)CCCC4(C)C2CCC1(O)C3 (centres undefined) | nt | 1% | nt | -92* | nt | -94%
O=c1[nH]cnc2c1c(-c1ccccc1)cn2-c1cccc(Cl)c1 | 3% | 1% | -3 | -112* | nt | -30%
Oc1ccc(N=Nc2cccc(C(F)(F)F)c2)cc1C=Nc1ccc(N2CCOCC2)cc1 | 1% | -5%[46.1 µM] | -18 | -35 | 7.9µM* | -48%
CCCCn1c(=O)[nH]c(=O)c2c1nc(CN1C(=O)c3ccccc3S1(=O)=O)n2CCC | 3% | -6% | -7 | -2 | -20%[46.1 µM] | -9%[57.5 µM]
Cc1nn(CCC(=O)Nc2ccccc2Br)c(=O)c2nn(-c3ccccc3)c(C)c12 | 0% | nt | nt | 0 | nt | -3%
O=C(Nc1cccc(Cl)c1)c1cccc(Oc2ccc([N+](=O)[O-])cc2Cl)c1 | 7% | -3%[46.1 µM] | -11 | 1 | -56% | -49%
O=C(CN1C(=O)/C(=C/c2ccc(C(F)(F)F)cc2)Sc2ccccc21)NCCCN1CCOCC1 | 0% | -12% | -7 | -109* | nt | i
COc1ccc(C)cc1NC(=O)C(=O)NCC(c1cccnc1)N1CCN(c2ccccc2F)CC1 (centres undefined) | -2% | nt | nt | -33 | nt | -62%
CC(C)c1ccc(-c2nnc3n(CCc4ccccc4)c(=O)c4ccccc4n23)cc1 | -4% | nt | nt | -17 | nt | -34%
COc1ccccc1NC(=O)Cn1cnc2sc(C(=O)Nc3cc(OC)c(OC)c(OC)c3)c(C)c2c1=O | -1% | 5% | 3 | 10 | nt | 23%
O=[N+]([O-])c1cnc(Sc2ccncn2)s1 | 2% | 6% | -89* | -15 | ? | -64%
CC[n+]1c(/C=C2\Sc3ccccc3N2C)ccc2cccc(C)c21 | ? | 12% | -29 | -31 | 10µM* | -39%

Assay outcomes deposited in PubChem BioAssay by National Center for Advancing Translational Sciences (NCATS).
